# According to ChEMBL document CHEMBL3988442, “University of Dundee, Small-Polar-MMV Screening Library” (2021):
# For some assays here: Potency and affinity values are given separately.
# Columns and labels:
# Set-up in all cases: scale not given: direction of the effect not stated beside the values
# [1] = target: Protein translocase subunit SecA (Escherichia coli (strain K12)) (UniProt P10408); test: Assay to Identify E. coli SecA ATPase Inhibitors; type: functional; settings: 30 µM
# [2] = target: T1, Ubiquitin-activating enzyme e1, putative (Leishmania donovani (strain BPK282A1)) (UniProt E9BSI1); test: Leishmania donovani Ubiquitin Activating Enzyme (LdE1); type: functional; settings: 30 µM
# T1 sequence (whole entry): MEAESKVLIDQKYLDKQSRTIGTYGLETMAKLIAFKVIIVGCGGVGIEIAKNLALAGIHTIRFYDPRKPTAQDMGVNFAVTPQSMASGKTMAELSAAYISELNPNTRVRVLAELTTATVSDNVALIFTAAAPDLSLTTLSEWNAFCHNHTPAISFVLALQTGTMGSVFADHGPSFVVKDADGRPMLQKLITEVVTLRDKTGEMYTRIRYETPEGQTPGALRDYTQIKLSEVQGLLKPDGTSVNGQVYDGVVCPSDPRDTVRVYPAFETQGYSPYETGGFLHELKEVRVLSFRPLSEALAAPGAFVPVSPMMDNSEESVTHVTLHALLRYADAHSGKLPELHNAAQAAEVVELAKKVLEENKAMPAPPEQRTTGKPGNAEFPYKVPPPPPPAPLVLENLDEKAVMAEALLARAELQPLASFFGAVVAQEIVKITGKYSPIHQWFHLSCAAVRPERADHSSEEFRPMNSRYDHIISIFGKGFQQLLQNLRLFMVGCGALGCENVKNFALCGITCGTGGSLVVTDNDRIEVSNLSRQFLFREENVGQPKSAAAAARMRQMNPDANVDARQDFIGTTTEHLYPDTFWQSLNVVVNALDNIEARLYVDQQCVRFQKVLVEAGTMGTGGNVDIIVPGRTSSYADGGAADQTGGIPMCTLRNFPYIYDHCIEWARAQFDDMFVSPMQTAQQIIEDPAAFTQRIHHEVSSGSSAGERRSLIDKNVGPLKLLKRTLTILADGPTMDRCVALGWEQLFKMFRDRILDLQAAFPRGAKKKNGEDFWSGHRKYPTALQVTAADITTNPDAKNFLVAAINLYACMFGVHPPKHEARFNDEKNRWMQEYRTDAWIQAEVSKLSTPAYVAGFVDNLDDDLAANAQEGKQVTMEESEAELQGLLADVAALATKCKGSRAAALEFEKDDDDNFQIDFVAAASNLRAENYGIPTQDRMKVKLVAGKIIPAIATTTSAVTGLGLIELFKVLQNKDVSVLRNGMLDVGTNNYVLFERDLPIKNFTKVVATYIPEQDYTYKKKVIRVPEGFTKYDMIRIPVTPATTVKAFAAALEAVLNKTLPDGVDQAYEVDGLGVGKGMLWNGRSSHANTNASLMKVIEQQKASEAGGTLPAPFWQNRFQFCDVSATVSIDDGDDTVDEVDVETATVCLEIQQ
# [3] = target: AMP-activated protein kinase, AMPK (Homo sapiens) (UniProt P54646+O43741+P54619+Q9UGJ0+Q9Y478+Q13131+Q9UGI9); test: AMP-dependent Kinase enzyme assay. An in vitro enzyme assay that detects ADP turnover that is directly proportional to AMPK activity. This uses naive AMPK that is activated during the assay with MK-8722; type: functional; settings: 30 µM
# [4] = target: Sialic acid-binding Ig-like lectin 9 (Homo sapiens) (UniProt Q9Y336); test: Hs-Siglec9 ALPHAscreen SOP 20170721; settings: 10 µM
# Trypanosoma cruzi = test: Trypanosoma cruzi phosphomannomutase and mannose-1-phosphate guanylyltransferase assay; type: functional; settings: 10 µM
# [5] = target: T2, Arginase-2, mitochondrial (Homo sapiens) (UniProt P78540); test: in vitro enzyme assay to detect the production of urea directly proportional to the activity of Arginase II; type: functional; settings: 33.3 µM; further: in the data most compounds retested in dose-response had high values
# T2 sequence (whole entry): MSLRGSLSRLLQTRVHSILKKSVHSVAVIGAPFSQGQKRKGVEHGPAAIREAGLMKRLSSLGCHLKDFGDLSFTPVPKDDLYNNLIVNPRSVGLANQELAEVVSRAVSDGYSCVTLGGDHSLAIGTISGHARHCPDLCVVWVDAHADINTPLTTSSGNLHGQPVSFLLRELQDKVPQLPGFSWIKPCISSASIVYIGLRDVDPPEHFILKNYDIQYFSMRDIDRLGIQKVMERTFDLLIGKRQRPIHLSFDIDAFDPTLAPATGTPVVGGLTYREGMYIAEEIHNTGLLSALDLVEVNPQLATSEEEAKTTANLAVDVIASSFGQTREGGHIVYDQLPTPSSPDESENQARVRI
# [6] = target: T3, Proteasome subunit beta (Trypanosoma cruzi) (UniProt O96673); test: Trypanosoma cruzi proteasome chymotrypsin-like activity (TcProtChymo) assay.; further: in the data most compounds retested in dose-response had high values; type: functional; settings: 9.37 µM
# T3 sequence (whole entry): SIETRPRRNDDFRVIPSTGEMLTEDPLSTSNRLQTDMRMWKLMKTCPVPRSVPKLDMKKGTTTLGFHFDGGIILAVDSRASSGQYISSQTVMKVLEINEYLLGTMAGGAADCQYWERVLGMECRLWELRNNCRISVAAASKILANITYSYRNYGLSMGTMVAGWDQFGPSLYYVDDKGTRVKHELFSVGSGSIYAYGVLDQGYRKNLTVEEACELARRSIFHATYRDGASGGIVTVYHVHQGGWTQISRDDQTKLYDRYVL
# Homo sapiens = organism: Homo sapiens; test: To identify inhibition of the IFN signalling (Jak-Stat) pathway via expression of an eGFP reporter gene under the control of an IFN-stimulated response element (ISRE) containing MxA promoter.; type: functional; settings: 30 µM
# [7] = target: T4, Tyrosyl-tRNA synthetase, putative (Trypanosoma cruzi (strain CL Brener)) (UniProt Q4DSP6); test: Trypanosoma cruzi tyrosyl tRNA synthetase (TcYRS) _High Tyrosine SOP; type: functional; settings: 30 µM; further: in the data most compounds retested in dose-response had high values
# T4 sequence (whole entry): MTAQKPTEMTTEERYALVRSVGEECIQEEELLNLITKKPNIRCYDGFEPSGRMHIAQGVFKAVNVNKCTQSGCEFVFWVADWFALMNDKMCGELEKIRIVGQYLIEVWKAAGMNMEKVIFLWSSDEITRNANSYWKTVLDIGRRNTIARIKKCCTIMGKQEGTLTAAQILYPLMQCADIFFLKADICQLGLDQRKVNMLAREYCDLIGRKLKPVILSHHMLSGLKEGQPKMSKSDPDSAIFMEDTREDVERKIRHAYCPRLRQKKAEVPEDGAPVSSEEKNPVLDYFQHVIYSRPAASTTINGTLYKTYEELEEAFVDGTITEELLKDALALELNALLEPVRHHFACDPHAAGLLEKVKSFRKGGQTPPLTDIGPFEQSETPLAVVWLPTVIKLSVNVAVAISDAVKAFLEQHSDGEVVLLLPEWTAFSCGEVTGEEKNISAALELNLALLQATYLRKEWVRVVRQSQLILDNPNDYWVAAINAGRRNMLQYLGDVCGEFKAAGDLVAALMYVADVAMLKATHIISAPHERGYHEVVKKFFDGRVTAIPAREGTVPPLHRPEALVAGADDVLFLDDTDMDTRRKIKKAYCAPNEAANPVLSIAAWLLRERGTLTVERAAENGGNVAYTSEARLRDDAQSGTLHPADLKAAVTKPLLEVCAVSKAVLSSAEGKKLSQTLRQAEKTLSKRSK
# [8] = target: T4, Tyrosyl-tRNA synthetase, putative (Trypanosoma cruzi (strain CL Brener)); test: Trypanosoma cruzi tyrosyl tRNA synthetase (TcYRS) SOP; type: functional; settings: 30 µM
# [9] = target: Chromo domain-containing protein 1 (Saccharomyces cerevisiae (strain ATCC 204508 / S288c) (Baker's yeast)) (UniProt P32657); test: ScCHD-1 Enzyme Inhibition Assay; type: functional; settings: 30 µM; further: in the data most compounds retested in dose-response had high values
# Chromo domain-containing protein 1 (Saccharomyces cerevisiae (strain ATCC 204508 / S288c) (Baker's yeast)), sequence (P32657 whole entry, the tested form may be a part): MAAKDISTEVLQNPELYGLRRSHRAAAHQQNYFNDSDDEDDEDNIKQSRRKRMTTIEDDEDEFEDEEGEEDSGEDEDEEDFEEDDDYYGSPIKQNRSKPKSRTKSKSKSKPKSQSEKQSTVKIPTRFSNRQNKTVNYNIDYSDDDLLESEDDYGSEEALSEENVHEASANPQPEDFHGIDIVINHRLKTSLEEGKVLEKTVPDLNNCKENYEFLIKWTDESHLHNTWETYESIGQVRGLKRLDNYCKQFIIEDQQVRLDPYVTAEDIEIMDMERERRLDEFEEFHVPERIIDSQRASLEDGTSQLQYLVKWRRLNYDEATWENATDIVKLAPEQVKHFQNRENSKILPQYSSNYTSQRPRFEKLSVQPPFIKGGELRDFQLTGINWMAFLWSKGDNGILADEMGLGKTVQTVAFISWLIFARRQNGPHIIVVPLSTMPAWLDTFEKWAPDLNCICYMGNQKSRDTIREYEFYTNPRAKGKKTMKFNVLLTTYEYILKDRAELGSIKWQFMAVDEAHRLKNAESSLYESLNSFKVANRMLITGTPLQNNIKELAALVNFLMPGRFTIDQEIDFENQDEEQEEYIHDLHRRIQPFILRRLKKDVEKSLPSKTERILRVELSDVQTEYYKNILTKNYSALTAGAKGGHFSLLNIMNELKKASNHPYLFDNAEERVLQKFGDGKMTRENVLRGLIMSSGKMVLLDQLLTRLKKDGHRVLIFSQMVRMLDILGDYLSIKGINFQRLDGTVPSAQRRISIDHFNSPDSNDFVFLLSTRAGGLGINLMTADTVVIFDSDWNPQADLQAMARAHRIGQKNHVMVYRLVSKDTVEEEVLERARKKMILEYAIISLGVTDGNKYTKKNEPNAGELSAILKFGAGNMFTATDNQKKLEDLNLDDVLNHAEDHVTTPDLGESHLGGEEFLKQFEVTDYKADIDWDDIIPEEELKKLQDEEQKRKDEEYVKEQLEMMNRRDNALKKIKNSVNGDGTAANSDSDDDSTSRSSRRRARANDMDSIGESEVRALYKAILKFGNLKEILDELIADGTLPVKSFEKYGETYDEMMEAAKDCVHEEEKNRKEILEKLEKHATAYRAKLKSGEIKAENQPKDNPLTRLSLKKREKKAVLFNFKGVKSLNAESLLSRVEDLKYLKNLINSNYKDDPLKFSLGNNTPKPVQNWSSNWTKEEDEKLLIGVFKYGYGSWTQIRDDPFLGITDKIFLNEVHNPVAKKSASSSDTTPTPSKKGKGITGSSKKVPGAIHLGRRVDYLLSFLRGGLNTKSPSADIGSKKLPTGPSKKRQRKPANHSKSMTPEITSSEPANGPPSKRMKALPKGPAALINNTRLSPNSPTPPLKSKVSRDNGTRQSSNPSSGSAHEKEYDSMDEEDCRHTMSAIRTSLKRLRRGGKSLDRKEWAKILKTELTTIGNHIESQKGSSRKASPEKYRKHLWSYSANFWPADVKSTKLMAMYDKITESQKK
# Protein translocase subunit SecA (Escherichia coli (strain K12)), sequence (P10408 whole entry): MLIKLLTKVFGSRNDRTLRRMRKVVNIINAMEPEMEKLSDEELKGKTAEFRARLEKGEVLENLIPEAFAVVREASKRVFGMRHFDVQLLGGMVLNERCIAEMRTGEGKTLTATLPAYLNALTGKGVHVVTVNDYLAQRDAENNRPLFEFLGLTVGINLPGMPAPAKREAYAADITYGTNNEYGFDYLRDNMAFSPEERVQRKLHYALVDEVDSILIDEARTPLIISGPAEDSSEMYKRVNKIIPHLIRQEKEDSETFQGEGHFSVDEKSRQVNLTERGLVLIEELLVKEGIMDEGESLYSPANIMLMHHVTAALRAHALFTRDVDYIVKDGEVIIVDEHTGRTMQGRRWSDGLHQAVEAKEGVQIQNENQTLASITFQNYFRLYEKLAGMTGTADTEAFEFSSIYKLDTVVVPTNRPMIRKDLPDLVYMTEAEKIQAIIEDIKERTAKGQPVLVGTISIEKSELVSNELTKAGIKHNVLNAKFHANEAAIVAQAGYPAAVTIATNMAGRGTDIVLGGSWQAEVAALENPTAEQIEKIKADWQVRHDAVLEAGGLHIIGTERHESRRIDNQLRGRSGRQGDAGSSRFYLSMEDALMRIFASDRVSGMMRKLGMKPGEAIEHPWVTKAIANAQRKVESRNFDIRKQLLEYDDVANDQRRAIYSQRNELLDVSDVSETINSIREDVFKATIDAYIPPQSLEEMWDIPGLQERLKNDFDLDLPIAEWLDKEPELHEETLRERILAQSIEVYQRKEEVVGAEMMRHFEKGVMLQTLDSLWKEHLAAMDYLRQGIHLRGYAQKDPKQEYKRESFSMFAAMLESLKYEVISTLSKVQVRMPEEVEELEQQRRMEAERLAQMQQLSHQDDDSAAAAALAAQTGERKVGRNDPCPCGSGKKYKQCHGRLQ
# Sialic acid-binding Ig-like lectin 9 (Homo sapiens), sequence (Q9Y336 whole entry): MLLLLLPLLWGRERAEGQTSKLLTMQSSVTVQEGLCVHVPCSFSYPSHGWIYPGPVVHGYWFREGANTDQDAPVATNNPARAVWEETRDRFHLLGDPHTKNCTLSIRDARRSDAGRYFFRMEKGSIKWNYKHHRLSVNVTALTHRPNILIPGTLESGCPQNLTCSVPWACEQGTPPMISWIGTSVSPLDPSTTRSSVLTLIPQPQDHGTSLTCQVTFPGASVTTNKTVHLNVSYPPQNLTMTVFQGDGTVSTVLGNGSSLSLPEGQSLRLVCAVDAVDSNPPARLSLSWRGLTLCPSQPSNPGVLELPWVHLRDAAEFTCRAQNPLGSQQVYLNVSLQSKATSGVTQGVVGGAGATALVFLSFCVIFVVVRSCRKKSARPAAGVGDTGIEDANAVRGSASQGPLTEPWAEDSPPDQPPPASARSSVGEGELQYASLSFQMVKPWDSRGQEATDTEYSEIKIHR
SMILES,Percent Effect [1],Percent Effect [2],Percent Effect [3],Percent Effect [4],Percent Effect (Trypanosoma cruzi),Percent Effect [5],Percent Effect [6],Percent Effect (Homo sapiens),Percent Effect [7],Percent Effect [8],Percent Effect [9]
N#Cc1ccc(CNC(=O)NC2CCN(CC(F)F)CC2)cc1,-5.31%,2.7%,0.0143%,20.2%,10.8%,-2.23%,12.3%,8.62%,4.3%,16.1%,-4.65%
CCc1ccc(CN2CC[C@H]3C[C@H](c4nnc(C)[nH]4)O[C@@H]3C2)o1,-2%,0%,-2.87%,34.9%,9.52%,-6.79%,17.2%,9.84%,0%,-1.24%,-3.68%
CCN1CCOC(CNCc2ccccc2OCc2ccccn2)C1 (configuration not stated),-2.71%,5.26%,-13%,-5.97%,-4.39%,3.24%,9.56%,9.07%,6.4%,13.6%,-8.14%
CN(CCCNc1cc(N2CCCC2CO)ncn1)S(C)(=O)=O (configuration not stated),-2.02%,8.22%,-20.8%,7.67%,-1.96%,1.82%,16.3%,8.58%,2.15%,7.5%,-5.59%
COc1ccc(C2=CCN(C(=O)CN(C)CC(C)C#N)CC2)cc1 (configuration not stated),-8.6%,-12.7%,-4.45%,7.49%,10.5%,-6.84%,0.901%,10.5%,7.39%,13.9%,-8.15%
Cc1noc(C)c1CNc1cc(N2CCCC2CO)ncn1 (configuration not stated),-2.84%,6.33%,-25.2%,4.54%,1.54%,1.5%,1.03%,-8.87%,0%,12.7%,-23.1%
Cc1nn(C)c(Cl)c1C1CCCN1C(=O)c1ccc2c(c1)OCO2 (configuration not stated),-1.18%,-2.7%,-7.03%,-0.722%,-5.38%,-2%,-0.901%,13.8%,0.493%,-6.17%,0.203%
COc1ccc(OC)c(C(O)CN2CC(n3cccn3)C2)c1 (configuration not stated),-3.82%,-10.5%,2.67%,6.6%,9.02%,4.98%,9.52%,-12.8%,6.37%,9.76%,-8.21%
Cc1cc(C)n(CC2CCCN2C(=O)c2cccc3[nH]ncc23)n1 (configuration not stated),-2.49%,-10.8%,-1.43%,12.1%,7.89%,-2.77%,-4.49%,7.84%,5.94%,15.8%,-3.25%
COc1cccc(CN(C)C(=O)Nc2ccc3c(c2)OCCO3)c1,-0.723%,18.4%,-0.168%,-10.2%,0.0974%,2.37%,26.6%,22.9%,1.06%,10.4%,-8.52%
CCSCCC(=O)Nc1ncn(Cc2cccnc2)n1,-2.86%,5.33%,-3.63%,8.4%,-5.16%,3.65%,17.8%,9.04%,4.92%,13.6%,-5.58%
CC(=O)N1CCC(C(=O)c2cc(C)cnc2N)CC1,-3.36%,10.7%,3.67%,3.51%,3.15%,3.03%,7.67%,17.4%,4.25%,11.5%,-4.18%
O=C([C@@H]1C[C@H]2[C@H](CCN2Cc2nccs2)O1)N1CCOCC1,-0.787%,8.11%,1.14%,-3.79%,-2.15%,0.833%,19%,11.3%,10.9%,13.4%,8.93%
CCc1nc(C2CCCN(C(=O)c3cccc4cn[nH]c34)C2)no1 (configuration not stated),-7.64%,5.41%,1.19%,7.35%,-6.41%,-2.77%,6.64%,19.4%,2.97%,1.22%,3.58%
OCCOc1nc(-c2ccccc2Cl)no1,-1.86%,11%,-5.12%,4.94%,4.9%,18.6%,20.4%,24.7%,6.45%,20%,-5.57%
CCn1ccnc1CN1CCOC(CNc2cccnn2)C1 (configuration not stated),-0.964%,18.2%,-6.06%,5.48%,1.5%,2.85%,16.4%,17.5%,4.85%,19.5%,-8.74%
Cc1ccsc1CNC(=O)Cc1c(C)nc2c(c1C)c(=O)[nH]n2C,-4.14%,10.4%,5.94%,8.57%,-2.06%,2.32%,5.25%,21.2%,2.86%,11.8%,-20.4%
O=C(C1CCC1)N1CCN(C(=O)c2cnccn2)[C@H]2CS(=O)(=O)C[C@H]21,-0.271%,13.5%,-3.89%,16.5%,7.34%,0.476%,9.65%,3.49%,4.76%,17.1%,-3.81%
CCC1CCCN(C(=O)Cc2csc(-c3ncccn3)n2)C1 (configuration not stated),-2.19%,21.1%,0.0664%,-8.02%,5.26%,-1.92%,24.1%,25.1%,5.39%,17.1%,-12.4%
CC(C)c1nn(C)c(Cl)c1CNC1CCOc2ccccc21 (configuration not stated),-3.65%,8.11%,-0.168%,9.16%,2.32%,0.185%,-1.79%,31.4%,8.91%,23.2%,-2.97%
O=C(c1ccc(F)c(F)c1)N1CCCC1CN1CCCC1 (configuration not stated),-1.25%,7.89%,-2.36%,-14.5%,-3.02%,-3.55%,15.2%,-11.1%,7.45%,18.2%,-8.37%
Cc1nc(N2CCCC2)ncc1-c1cc(O)nc(N2CCCC2)n1,-4.52%,-1.33%,4.03%,6.18%,-4.13%,-2.64%,7.76%,-0.506%,2.12%,0%,-1.52%
